Tau fluor counter – counter-screen for tau fibril formation inhibitors; 0.93% of 280,000 active; tau K18 P301L Alexa594 fluorescence, heparin fibrillization; Potency, µM (doses to about 57.7 µM), without a hit: at the highest dose activity change, negative = decrease; note: potency is the fitted concentration of half-maximal effect; nearly all actives have a fitted effect of over 55% in size
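Human K18 P301L tau (15 uM unlabeled plus 0.24 uM Alexa 594-labeled, final) in 100 mM sodium acetate pH 7 was mixed with compound and 20 uM heparin and incubated 6 hr at 37 C.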
Sfp PPTase inh – inhibitors of Bacillus subtilis Sfp phosphopantetheinyl transferase | Biochemical Sfp PPTase activity, qHTS | Potency, µM, inactives show largest response in the series, negative = inhibition, usual class: inhibitors | 3.5% of 310,000 active | AID 1490;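 note: the enzyme is Sfp with the accession as filed and its product quenches rhodamine fluorescence; potency is the fitted concentration of half-maximal effect; 0% = enzyme reaction without inhibitor and -100% = no enzyme wells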
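Fluorescence-quenching assay: 15 nM Sfp-PPTase preincubated 15 min at room temperature with compound, then 5 uM rhodamine-CoA and 12.5 uM BHQ-2-labelled YbbR peptide added. Fluorescence (ex 525/em 598 nm) read at start and after 30 min; difference gives rate.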
Tau fibril FP – blocks human tau fibril formation measured by polarization; P10636; K18 P301L tau heparin fibrillization, Alexa594 FP, 6 h; Potency, µM (highest dose often 57.7 µM), inactives show top-dose activity, negative = inhibition, usual class: inhibitors; 0.39% of 280,000 active; AID 1468; note: potency is the fitted concentration of half-maximal effect; nearly all actives have a fitted effect of over 55% in size
Target sequence (P10636 561-689 P618L limits assumed): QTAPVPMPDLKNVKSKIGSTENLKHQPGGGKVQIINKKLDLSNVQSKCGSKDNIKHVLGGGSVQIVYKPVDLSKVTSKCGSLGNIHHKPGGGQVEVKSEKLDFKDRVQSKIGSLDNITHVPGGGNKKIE
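Read-out: fluorescence polarization of Alexa 594-labeled tau (0.24 uM), 555 nm excitation, 632 nm emission. Mixtures held 15 uM unlabeled K18 P301L, compound and 20 uM heparin, pH 7 acetate buffer, incubated 6 hr at 37 C.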
Coupling enz – counter-screen for Giardia aldolase inhibitors: coupling enzyme system; coupling enzyme system counterscreen, AmpLite Red fluorescence; activity change, negative = inhibition, % at 58.2 µM, hits read low; 0.67% of 290,000 active; in the data active = activity change below about -30%
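Compounds tested against the coupling enzymes alone at 57.5 uM final; readout was AmpLite Red fluorescence (525/598 nm) after 20 min at RT.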
Tau fibril ThT – inhibitors of human tau fibril formation, thioflavin T binding. AID 1460. 2.1% of 270,000 active. Potency, µM (highest dose often 57.4 µM), for the others: top-dose activity, negative = inhibition, hits mostly inhibitors. P10636. recombinant tau K18 P301L (four-repeat tau fragment), heparin-induced fibrillization, ThT fluorescence; note: potency is the fitted concentration of half-maximal effect; nearly all actives have a fitted effect of over 55% in size
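In this qHTS, human K18 P301L tau is incubated with compound and heparin for 6 hr at 37 C, and Thioflavin T fluorescence then reports fibril load.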
Starred values were filed as active, the others as inactive; ? = inconclusive; . = no result given; [ ] = dose if it differs, or a comment. Only some compounds are listed: those with a hit (about 5.2% of all), similar ones and a draw of the others. Unless noted, calls come from the whole dose curve; as a rule, active = well fitted curve in the direction sought with a large enough effect; inconclusive = small, poorly fitted or top-dose-only effect, or another doubt; inactive = no such curve, though single readings can be large; an effect the other way counts as inactive or inconclusive. Unless noted, % is set by controls: 0 for no effect and ±100 for the full control effect.

SMILES | Tau fluor counter | Sfp PPTase inh | Tau fibril FP | Coupling enz | Tau fibril ThT
COc1cccc(NC(=O)c2c(N3CCCC3=O)c3cc(C)ccc3n2C)c1 | -12.7% | . | 0.5% | . | -6.2%
COc1cccc(N=Nc2c(=O)[nH]n3c(=O)cc(C)[nH]c23)c1 | -20.0% | -11.3% | 6.4% | -1.2 | 15.8µM*
CN1C(=O)c2ccc(NC(=S)NC(=O)C(C)(C)C)cc2C1=O | -7.5% | 35.5µM* | 3.8% | 5.3 | -6.0%
C[C@@H]1C(c2cccc(Cl)c2)=NN(c2ccccc2)[C@H]1C(=O)N1CCOC1=O | ? | 8.5% | 13.3%[81.3 µM] | -0.7 | -7.5%[81.4 µM]
COc1cccc(NC(=O)Nc2nnc(-c3ccccc3SCc3ccccc3)s2)c1 | ? | -25.2% | ? | 0.6 | 2.4%
COc1ccc2c(c1)Sc1ccccc1N2 | 10µM*[quencher] | -3.7% | -11.0% | -3.4 | 10µM*
Oc1ccc(N2CCN(Cc3nc4ccccc4[nH]3)CC2)cc1 | . | 56.2µM* | . | -4.8 | .
CCCC1O[C@@H]2C[C@H]3[C@@H]4CCC5=CC(=O)C=C[C@]5(C)C4[C@@H](O)C[C@]3(C)[C@]2(C(=O)CO)O1 (stereo partly drawn) | -4.2% | . | -6.4% | . | -2.5%
Cc1ccc(C)c(NC(=O)Nc2csc3c2CCCC3)c1 | -19.7% | . | 0.5% | . | ?
COc1cc(C(=S)N2CCCCC2)ccc1OCC(=O)Nc1ccccc1Cl | -25.7% | 15.9% | -1.4% | -0.6 | ?
COc1ccc(NC(=O)N2CCN(c3cc(-c4noc(C)n4)ccc3C)CC2)c(OC)c1 | -15.8% | . | 3.6% | . | -7.9%
COc1ccc(NC(=O)CSc2nnc(N)s2)cc1 | -4.2% | 16.0% | 2.1% | 0.7 | 1.4%
CCn1c(C)cc(/C=C2/SC(=S)NC2=O)c1C | -27.4% | 10.1% | 0.3% | 3.1 | 12.6µM*
COc1ccc(/C=C2\N=C(SC)SC2=O)cc1OC | -12.0% | 4.9% | 0.1% | 3.3 | ?
CC(=O)c1ccc(N2CCN(Cc3nc4ccccc4[nH]3)CC2)cc1 | . | 10.4% | . | -0.9 | .
CCOC(=O)c1ccc(NC(=O)c2cn(-c3ccccc3)nc2-c2ccncc2)cc1 | ? | 1.3% | 28.2µM* | -2.7 | -4.3%
COc1ccccc1Nc1nc(-c2cccc(N3C(=O)c4ccccc4C3=O)c2)cs1 | ? | 0.0% | 7.4% | 0.9 | ?
CC1Cc2nc(SCC(=O)N3CCN(c4ccccc4)CC3)n(CCc3ccccc3)c(=O)c2S1 (stereo not drawn) | -19.8% | 44.7µM* | 1.9% | -6.1 | ?
Cc1ccc(C(=O)N2CCN(Cc3ccc4c(c3)OCO4)CC2)o1 | -1.2% | 6.7% | -4.3% | -4.7 | -10.8%
Cc1ccc(C)c(Cc2c(C)nc3c(C(=O)N4CCOCC4)cnn3c2C)c1 | 0.9% | 89.1µM* | 7.9% | 1.6 | 1.7%
COC(=O)CN1C(=S)N(c2ccc(OC)cc2)C(=O)/C1=C/c1ccc(OC)cc1 | 2.3% | -2.2% | -7.4% | -1.1 | 4.9%
COc1ccc(/C(N)=N/OC(=O)Cc2cccs2)cc1OC | -20.0% | 79.4µM* | 3.3% | -4.0 | ?
COc1ccccc1CNC(=O)C(=O)NCC(c1cccs1)S(=O)(=O)c1ccc(F)cc1 (stereo not drawn) | -22.7% | . | -7.6% | . | -11.0%
COCCN1C(=O)c2[nH]nc(-c3ccccc3O)c2C1c1ccc(Cl)c(Cl)c1 (stereo not drawn) | ? | . | -13.2% | . | -11.8%
COc1ccc(-n2c(=O)c(-c3cc(F)cc(F)c3)nc3cnc(N(C)C)nc32)cc1 | . | 8.9% | . | 2.1 | .
SMILES | Tau fluor counter | Sfp PPTase inh | Tau fibril FP | Coupling enz | Tau fibril ThT
CCOC(=O)C1=C(c2ccccc2)N=c2s/c(=C\c3ccco3)c(=O)n2C1c1cccs1 (stereo not drawn) | ? | 50.1µM* | ? | -1.7 | ?
Fc1cc(NC(=S)NCc2ccc(CNC(=S)Nc3ccc(Cl)c(F)c3)cc2)ccc1Cl | -23.7% | 18.4% | 3.98µM* | 0.5 | 17.0%
CCOC(=O)C1/C(=N\O)CC(C)(O)C(C(=O)OCC)C1c1ccc(N(C)C)cc1 (stereo not drawn) | -19.5% | 50.1µM* | -2.4% | -19.2 | ?
Cc1cccc(N2CCN(C(=O)C3CCN(S(=O)(=O)c4cccs4)CC3)CC2)c1C | -1.8% | . | -4.1% | . | -3.7%
O=C(CN(c1ccccc1)S(=O)(=O)c1ccccc1)N/N=C/c1ccco1 | -1.9% | 11.3% | -4.3% | -0.6 | -4.9%
Cc1ccc(Cl)cc1N1CCN(CCCNc2ncnc3onc(-c4ccc(F)cc4)c23)CC1 | -28.0% | . | -6.4% | . | -16.1%
S=c1[nH]nc(Nc2ccc(Cl)cc2)s1 | -11.7% | ? | 1.2% | -0.8 | -13.5%
Cc1ccc(Oc2c(C(N)=O)cc([N+](=O)[O-])cc2[N+](=O)[O-])cc1 | ? | ? | ? | -0.2 | 8.91µM*
O=C(Nc1ccc(Oc2ccc(NC(=O)Nc3ccc([N+](=O)[O-])cc3)cc2)cc1)Nc1ccc([N+](=O)[O-])cc1 | 4.47µM*[quencher] | 15.7% | 25.1µM* | -0.2 | 6.31µM*
CCOC(=O)c1ccc(NC(=O)c2cn(-c3ccccc3)nc2-c2ccc(C)cc2)cc1 | ? | . | 8.91µM* | . | -13.2%
CCc1ccc(NS(=O)(=O)c2ccc3[nH]cc(C(=O)NCC4CCCO4)c(=O)c3c2)cc1 (stereo not drawn) | ? | 5.8% | ? | -2.7 | ?
Cc1nc(N)sc1N=Nc1ccc(F)cc1 | ? | -27.6% | 10.6% | -0.9 | 8.91µM*
COc1ccc(-c2c(C3C4C=CCCC4(C)C(=O)N3Cc3ccccc3)ccc3ccccc23)cc1OC (stereo not drawn) | . | -3.2% | . | -0.1 | .
O=C(Nc1ccccc1C(=O)N/N=C/c1ccc(F)cc1)c1ccccc1Br | ? | 1.8% | ? | -32.5* | -4.9%
CCn1c(SCC(=O)c2ccc(Cl)cc2)nnc1-c1ccoc1C | -2.2% | -92.6% | ? | -1.3 | ?
COc1ccc(N2CCC(CNC(=S)Nc3ccc(C)cc3C)C2)cc1 (stereo not drawn) | ? | 50.1µM* | 8.9% | -25.4 | ?
C=CCn1c(Sc2ncc([N+](=O)[O-])s2)n[nH]c1=O | ? | 10µM* | ? | -7.2 | ?
COc1ccc(CC(=O)NCc2ccc3c(c2)CCN3C(=O)c2ccccc2)cc1OC | -4.0% | . | -3.3% | . | -3.8%
COCCCNC(=O)Cn1cc(C(C)=O)c2ccccc21 | 1.0% | 15.5% | 0.3% | -0.1 | -0.3%
CCCC(=O)Nc1nnc(SCc2cc(=O)n3cccc(C)c3n2)s1 | -9.2% | . | -6.9% | . | -3.7%
Cc1cc(-c2ccccc2)nc(N/N=C/c2ccc([N+](=O)[O-])cc2)n1 | ? | -14.4% | -12.4% | 0.0 | 7.08µM*
COc1ccc(CC(=O)NNC(=O)c2cnccn2)cc1 | -7.4% | 56.2µM* | -9.2% | 2.2 | -10.7%
CSc1nc2c([nH]c3ccccc32)c(=O)n1-c1ccc(C)cc1 | -7.6% | . | -5.7% | . | -6.5%
Cn1c(=O)c(-c2ccc(Cl)cc2)nc2cnc(Oc3cccc(Cl)c3)nc21 | . | 11.8% | . | -1.2 | .
O=C(COC(=O)c1c2c(nc3ccccc13)/C(=C/c1ccco1)CC2)NC1CCCC1 | ? | 50.1µM* | -13.4% | -7.9 | ?
